Inconclusive results are not listed. A call without a number means that no potency is given here. Calls of active or inactive are those of the source. Calls follow the shape of the dose curve; as a rule, active = well fitted inhibition curve with a large enough effect; inconclusive = small, poorly fitted or top-dose-only effect; inactive = no such curve, though single readings can be large or run the other way.
biological target: Cytochrome P450 3A7 (Homo sapiens) (UniProt P24462); experiment: Cytochrome P450 family 3 subfamily A member 7 (CYP3A7) small molecule antagonists: luciferase biochemical qHTS assay (AID 1963596); settings: P450-Glo CYP3A7 enzyme luminescence, 1 h; series mostly up to 57.4 µM; also: nearly all actives have a fitted effect of over 40% in size
Outline: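 Luminescence from luciferin released by CYP3A7 from a proluciferin substrate, read 20 min after detection reagent. Compound and enzyme-substrate mix sat 10 min before NADPH regeneration solution; reaction ran 1 h at room temperature.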
Potency is read from the fitted curve at half-maximal effect.

Cytochrome P450 3A7 (Homo sapiens), sequence (P24462 whole entry, looked up): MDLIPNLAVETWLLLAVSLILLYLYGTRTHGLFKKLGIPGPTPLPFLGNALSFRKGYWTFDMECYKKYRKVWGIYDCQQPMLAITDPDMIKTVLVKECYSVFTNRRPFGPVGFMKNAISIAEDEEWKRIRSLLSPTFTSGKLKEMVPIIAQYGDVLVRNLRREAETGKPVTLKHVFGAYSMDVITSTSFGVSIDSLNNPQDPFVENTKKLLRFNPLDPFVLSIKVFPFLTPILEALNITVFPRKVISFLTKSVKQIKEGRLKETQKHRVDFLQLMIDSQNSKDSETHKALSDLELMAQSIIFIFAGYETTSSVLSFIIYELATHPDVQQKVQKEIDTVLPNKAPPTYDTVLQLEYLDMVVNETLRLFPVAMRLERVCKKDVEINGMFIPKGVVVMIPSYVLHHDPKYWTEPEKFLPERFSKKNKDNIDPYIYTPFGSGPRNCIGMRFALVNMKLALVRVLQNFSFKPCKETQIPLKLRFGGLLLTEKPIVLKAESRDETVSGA

| Compound | Potency |
| --- | --- |
| CN1C(=O)OC(C)(C)C1=O | inactive |
| COc1ccc(CC(=O)Nc2c(C(=O)N3CCN(c4ccccc4F)CC3)oc3ccccc23)cc1OC | inactive |
| COc1ccc(NC(=O)c2ccc(-c3ccc(C(=N)N)cc3C)cc2)cc1N1CCN(C)CC1 | inactive |
| O=C(O)c1cccc(-c2ccc(-c3cn(C(=O)N4CCCCC4Cc4ccccc4)nn3)cc2)c1 (stereo not drawn) | inactive |
| O=C(OC(C(F)(F)F)C(F)(F)F)N1CCN(Cc2cccc(Oc3ccccc3)c2)CC1 | inactive |
| Nc1nc(-n2cc(C(=O)O)c(=O)c3cc(F)c(N4CC(O)C4)c(Cl)c32)c(F)cc1F | inactive |
| CC1(C#N)CCN(c2c(C(=O)N3CCN(S(C)(=O)=O)CC3)cnc3cc(F)c(F)cc23)CC1 | 14.1 µM (active) |
| CN1c2c(nc(N)[nH]c2=O)NCC1CNc1ccc(C(=O)NC(CCC(=O)O)C(=O)O)cc1 (stereo not drawn) | inactive |
| Cc1ccc(-c2nnc(Nc3ccccc3)c3ccccc23)cc1S(=O)(=O)NCc1nc2ccccc2[nH]1 | inactive |
| CC(=O)Oc1cc(C(F)(F)F)ccc1C(=O)O | inactive |
| CNC(=O)COC(=O)N1CCC(CCc2ccc(Cl)cc2)CC1 | inactive |
| C=CCNc1nc(NCC=C)nc(N2CCN(C(c3ccc(F)cc3)c3ccc(F)cc3)CC2)n1 | inactive |
| NC(=O)C[C@H](N)C(=O)O | inactive |
| COc1ccccc1Nc1nc(-c2ccccc2F)nc2ccccc12 | inactive |
| NC(Cc1ccc(O)c(O)c1)C(=O)O (stereo not drawn) | inactive |
| CC1(c2nc3c(C(N)=O)cccc3[nH]2)CCCN1 (stereo not drawn) | inactive |
| OCC=Cc1ccccc1 | inactive |
| CC(C)c1cccc2c(-c3ccccc3)cc(-c3ccc(-c4ccc(C(=O)O)cc4)[nH]3)nc12 | inactive |
